From PubChem BioAssay (EPA / NIEHS)
“And” between values parts separate entries of the source, which are not always exact repeats. Identical values can stand only once. A structure can be active in one record and inactive in another. The source made the active and inactive calls. Rule for the calls: active = hit-call score of the fitted dose curve at least 0.9, where 1 is the maximum; inactive = score below 0.9.

Key:
[1] = BSK_MyoF_SRB: Viability Assessment in the BioMAP Diversity Plus: MyoF Assay (AID 2284267); conditions: primary human lung fibroblasts;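 note: total protein by SRB absorbance in parallel cultures as cytotoxicity measure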
Method in brief: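 Cytotoxicity in primary human lung fibroblasts is gauged by SRB total-protein staining 24 h after dosing, with DMSO as the negative control.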

[2] = read-out: Matrix Metallopeptidase 1 (MMP1), MMP1 (gene 4312); test: BSK_MyoF_MMP1: BioMAP Diversity Plus: MyoF Assay for Matrix Metallopeptidase 1 (MMP1) Biomarker Activity (AID 2284268); conditions: primary human lung fibroblasts
Method in brief: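 Human lung fibroblasts (MyoF system) exposed to chemical for 24 h in 96-well format; MMP1 biomarker quantified by ELISA, with activity fitted in the positive direction relative to DMSO baseline.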

[3] = read-out: TIMP metallopeptidase inhibitor 1 (TIMP1), TIMP1 (gene 7076); test: BSK_MyoF_TIMP1: BioMAP Diversity Plus: MyoF Assay for TIMP metallopeptidase inhibitor 1 (TIMP1) Biomarker Activity (AID 2284269); conditions: primary human lung fibroblasts
Method in brief: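 Fibroblasts from human lung are dosed with chemical, cultured 24 h, and assayed for TIMP-1 by ELISA. Increases over the DMSO baseline are scored, with SRB total-protein staining run in parallel for cytotoxicity.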

[4] = read-out: Matrix Metallopeptidase 1 (MMP1), MMP1 (gene 4312); test: BSK_BF4T_MMP1: BioMAP Diversity Plus: BF4T Assay for Matrix Metallopeptidase 1 (MMP1) Biomarker Activity (AID 2284270); conditions: primary human bronchial epithelial cells with fibroblasts
Method in brief: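 Co-culture of human bronchial epithelial cells and dermal fibroblasts; MMP-1 levels measured by ELISA 24 hours after chemical dosing, relative to DMSO. Cytotoxicity checked in parallel cultures by SRB total-protein staining.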

[5] = read-out: Matrix Metallopeptidase 3 (MMP3), MMP3 (gene 4314); test: BSK_BF4T_MMP3: BioMAP Diversity Plus: BF4T Assay for Matrix Metallopeptidase 3 (MMP3) Biomarker Activity (AID 2284271); conditions: primary human bronchial epithelial cells with fibroblasts
Method in brief: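 Co-culture of human bronchial epithelial cells and dermal fibroblasts dosed 24 h; MMP-3 measured by ELISA, positive-direction fit versus DMSO. Cytotoxicity tracked by SRB total-protein staining (560 nm) in parallel cultures.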

[6] = read-out: Tissue plasminogen activator (tPA), PLAT (gene 5327); test: BSK_BF4T_tPA: BioMAP Diversity Plus: BF4T Assay for Tissue plasminogen activator (tPA) Biomarker Activity (AID 2284272); conditions: primary human bronchial epithelial cells with fibroblasts
Method in brief: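 tPA level quantified by ELISA at 24 h post-treatment in bronchial epithelial/dermal fibroblast co-cultures, gain of signal scored against DMSO baseline. Parallel cultures stained with 0.1% SRB (560 nm) to flag overt cytotoxicity.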

[7] = read-out: Plasminogen Activator Inhibitor-1 (PAI1), SERPINE1 (gene 5054); test: BSK_BF4T_PAI1: BioMAP Diversity Plus: BF4T Assay for Plasminogen Activator Inhibitor-1 (PAI1) Biomarker Activity (AID 2284273); conditions: primary human bronchial epithelial cells with fibroblasts
Method in brief: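 Co-culture of human bronchial epithelial cells and dermal fibroblasts exposed to compound for 24 h. PAI-1 measured by ELISA; activity fitted in positive direction versus DMSO. Parallel SRB staining assessed overt cytotoxicity.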

[8] = BSK_BF4T_SRB: Viability Assessment in the BioMAP Diversity Plus: BF4T Assay (AID 2284274); conditions: primary human bronchial epithelial cells with fibroblasts
Method in brief: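 Co-culture of human bronchial epithelial cells and dermal fibroblasts (BioMAP BF4T) exposed 24 h. Total protein by sulforhodamine B staining (0.1% SRB after 10% TCA fixation, 560 nm) in parallel cultures; fitted vs DMSO.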

[9] = read-out: urokinase Plasminogen Activator (uPA), PLAU (gene 5328); test: BSK_BF4T_uPA: BioMAP Diversity Plus: BF4T Assay for urokinase Plasminogen Activator (uPA) Biomarker Activity (AID 2284275); conditions: primary human bronchial epithelial cells with fibroblasts
Method in brief: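 Co-culture of human bronchial epithelial cells and dermal fibroblasts; uPA quantified by ELISA 24 hours after dosing, fitted relative to DMSO. Parallel SRB total-protein staining assessed overt cytotoxicity.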

[10] = read-out: Matrix Metallopeptidase 9 (MMP9), MMP9 (gene 4318); test: BSK_BF4T_MMP9: BioMAP Diversity Plus: BF4T Assay for Matrix Metallopeptidase 9 (MMP9) Biomarker Activity (AID 2284276); conditions: primary human bronchial epithelial cells with fibroblasts
Method in brief: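 Co-culture of human bronchial epithelial cells and dermal fibroblasts dosed for 24 h; MMP-9 quantified by ELISA and fitted upward versus DMSO. Cytotoxicity monitored in parallel cultures by SRB total-protein staining at the biomarker time point.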

Measured: AC50

NC(=O)c1c(Cl)cccc1Cl
inactive: [1] | [2] | [3]

Nc1ccc(N)c([N+](=O)[O-])c1
inactive: [1] | [2] | [3]

CC1=CC(C)C(C=O)C(C)C1 (stereo not given) (tested in a mixture with another compound)
inactive: [1] | [2] | [3]

CCCCCCCCCCCCS
inactive: [3]
active: [1] 20 µM | [2] 5.81 µM

C=CC(=O)OCC(CO)(COC(=O)C=C)COC(=O)C=C
active: [1] 0.642 µM | [3] 2.05 µM
inactive: [2]

CCC(=O)OCC=Cc1ccccc1
inactive: [1] | [2] | [3]

CCCCCCCC1CCCC1=O (stereo not given)
active: [1] 32.4 µM | [2] 32.4 µM
inactive: [3]

CC(C)Cc1ccc(C(C)C(=O)O)cc1 (stereo not given)
inactive: [1] | [2] | [3]

OCC(F)(OC(F)(F)C(F)(OC(F)(F)C(F)(F)C(F)(F)F)C(F)(F)F)C(F)(F)F (stereo not given)
inactive: [2] | [3] | [4] | [5] | [6] | [7] | [8] | [9] | [10]
active: [1] 2.54 µM and 3.33 µM | [6] 4.28 µM

CC1(C)[C@H](C=C(Cl)Cl)[C@H]1C(=O)OCc1cccc(Oc2ccccc2)c1
inactive: [1] | [2] | [3]

CC=CC(=O)C1=C(C)C=CCC1(C)C
inactive: [1] | [2] | [3]

COc1ccccc1NC(=O)CC(C)=O
inactive: [1] | [2] | [3]

C=C1CC/C=C(\C)CC[C@@H]2[C@@H]1CC2(C)C
active: [1] 28.8 µM | [2] 9.66 µM | [3] 34.6 µM

C=C(F)C(=O)OC(C(F)(F)F)C(F)(F)F
inactive: all assays above

CC(=O)OCC=C(C)CCC=C(C)CCC=C(C)C
inactive: [1] | [2] | [3]

O=C(O)C(F)(F)C(F)(F)C(F)(F)C(F)(F)C(F)(F)C(F)(F)C(F)(F)C(F)F
inactive: [1] | [2] | [3] | [4] | [5] | [8] | [9] | [10]
active: [4] 51.9 µM | [6] 4.37 µM and 2.45 µM | [7] 2.94 µM and 2.8 µM

CC(=O)CCC=C(C)CCC=C(C)C
inactive: [1] | [2] | [3]

CCOC(=O)CCCCCCCCC(=O)OCC
inactive: [1] | [2] | [3]

C=C(C)C(=O)OCCC(F)(F)C(F)(F)C(F)(F)C(F)(F)C(F)(F)C(F)(F)C(F)(F)C(F)(F)F
inactive: all assays above

O=C1OC2(c3ccc(O)cc3Oc3cc(O)ccc32)c2ccccc21
inactive: [1] | [2] | [3]

O=S(=O)(O)C(F)(F)C(F)(F)OC(F)(F)C(F)(F)F
inactive: [1] | [2] | [3] | [4] | [5] | [6] | [7] | [8] | [9] | [10]
active: [5] 36.9 µM

O=C(O)C(F)(F)OC(F)(F)C(F)(F)OC(F)(F)C(F)(F)C(F)(F)C(F)(F)F
active: [3] 11.9 µM and 8.26 µM | [5] 12.9 µM and 17.8 µM
inactive: all other assays above

CC(=O)OC(C)(C)C1CC=C(C)CC1 (stereo not given)
inactive: [1] | [2] | [3]

O=S1(=O)CC(Cl)(Cl)C(Cl)(Cl)C1
active: [1] 2.14 µM | [2] 3.45 µM | [3] 3.94 µM

c1ccc(Sc2ccccc2)cc1
active: [1] 34.8 µM | [2] 30.8 µM | [3] 32.3 µM

c1ccc2c(c1)-c1ccc3ccc4cccc5cc-2c1c3c45
inactive: [1] | [3]
active: [2] 1.33 µM

CCCCCCCCCC(=O)OCC
inactive: [1] | [2] | [3]

OCCN1CCOCC1
inactive: [1] | [2] | [3]

CC(C)(C)c1cccc(O)c1
inactive: [1] | [2] | [3]

CCOC(=O)C=Cc1ccccc1
inactive: [1] | [2] | [3]
